Screening data deposited in PubChem BioAssay by The Scripps Research Institute Molecular Screening Center.
An excerpt weighted towards active compounds, which were near 1.8% of everything screened.
LYPLA1 counter: LYPLA1 inhibitors, primary screen, counter-screen for PME1 inhibitor project, biochemical, fluorescence polarization, FP-Rh probe ABPP. recombinant LYPLA1. inhibition, % at 5.9 µM. 320,000 tested, 0.16% active. AID 2174, 2009;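 active = inhibition above the mean of all tested compounds plus 3 SD, set per campaign, cut at about 14% in these data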;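 note: inhibitors block serine hydrolase probe labeling of LYPLA1 so polarization falls; 0% = enzyme with DMSO and 100% = wells lacking LYPLA1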
PAD4 inh: human PAD4 inhibitors, primary screen, biochemical, fluorescence polarization, 1536-well format; recombinant PAD4, RCA probe fluorescence polarization; 330,000 tested, 0.41% active; inhibition, % at 6.36 µM;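 active = percent inhibition above a cutoff equal to the mean of all tested compounds plus 3 SD, cut at about 15% in these data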;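 note: 0% = PAD4 with RCA probe and DMSO and 100% = probe without PAD4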
LYPLA2 counter: LYPLA2 inhibitors, primary screen, counter-screen for PME1 inhibitor project, biochemical, fluorescence polarization, FP-Rh probe ABPP; Acyl-protein thioesterase 2 (Homo sapiens), O95372; recombinant LYPLA2; inhibition, % at 5.9 µM; 320,000 tested, 0.38% active;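 active = inhibition above the screen-wide mean plus 3 SD, limit set per campaign, cut at about 26% in these data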;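 note: 0% = LYPLA2 with DMSO and 100% = wells lacking LYPLA2 enzyme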
GSTO1 counter: inhibitors of recombinant GSTO1, primary screen, counter-screen for RBBP9 inhibitor project, biochemical, fluorescence polarization. Glutathione S-transferase omega-1 (Homo sapiens), P78417. AID 1974, 2009. activity-based probe fluorescence polarization. inhibition, % at 5.96 µM. 300,000 tested, 1.1% active;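 active = inhibition above the campaign mean inhibition plus 3 SD, cut at about 35% in these data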;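 note: 0% = GSTO1-1 with DMSO and 100% = wells lacking GSTO1-1 enzyme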
Fam108B counter: mouse Fam108B serine hydrolase inhibitors, primary screen, counter-screen for RBBP9 inhibitor project, biochemical, fluorescence polarization. recombinant Fam108B, FP-Rh probe fluorescence polarization. inhibition, % at 9.51 µM. 300,000 tested, 0.33% active;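 active = inhibition above the screen mean inhibition plus 3 SD, computed separately per campaign, cut at about 18% in these data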;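 note: inhibitors lower polarization as less probe binds the enzyme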
PME-1 primary: PME-1 inhibitors via competitive probe labeling, primary screen, biochemical, fluorescence polarization, FP-Rh probe, HTS; recombinant PME-1; inhibition, % at 5.9 µM; Protein phosphatase methylesterase 1 (Homo sapiens), Q9Y570; AID 2130, 2009; 320,000 tested, 0.53% active;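 active = inhibition above the campaign mean of all compounds plus 3 SD, cut at about 26% in these data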;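 note: competitive labeling of PME-1 active site by serine hydrolase directed probe; 0% = PME-1 with DMSO and 100% = wells lacking PME-1 enzyme; inhibitors block probe labeling so polarization falls and inhibition rises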
Target sequence (Q9Y570 whole entry, looked up): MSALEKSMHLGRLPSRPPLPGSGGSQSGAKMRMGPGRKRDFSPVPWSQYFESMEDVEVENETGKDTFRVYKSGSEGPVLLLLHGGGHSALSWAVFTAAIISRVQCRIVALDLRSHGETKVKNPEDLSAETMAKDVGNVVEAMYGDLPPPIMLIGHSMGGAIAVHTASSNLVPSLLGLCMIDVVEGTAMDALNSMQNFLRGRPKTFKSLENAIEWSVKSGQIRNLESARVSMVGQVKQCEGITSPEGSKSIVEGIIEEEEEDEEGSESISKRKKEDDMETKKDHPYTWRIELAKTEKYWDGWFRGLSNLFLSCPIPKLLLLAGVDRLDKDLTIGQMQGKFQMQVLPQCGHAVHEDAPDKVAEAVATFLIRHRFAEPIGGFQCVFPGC
LYPLA2 conf: LYPLA2 inhibitors, retest, confirmation, counter-screen for PME1 inhibitor project, biochemical, fluorescence polarization, FP-Rh probe ABPP. inhibition, % at 5.9 µM. 1,100 tested, 72% active. recombinant LYPLA2. shares compounds with LYPLA2 counter;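 active = mean inhibition across replicates above the hit cutoff set in the primary screen, cut at about 26% in these data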;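 note: blocked labeling of the enzyme by serine hydrolase FP-Rh probe lowers polarization; 0% = enzyme with DMSO and 100% = wells lacking LYPLA2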
LYPLA2 gel ABPP: LYPLA2 inhibitors in proteome, late-stage follow-up, gel-based competitive ABPP, fluorescence, assay provider. shares compounds with LYPLA2 counter. rhLYPLA2 in mouse brain proteome, gel ABPP FP-Rh. inhibition, % at 20 µM. 150 tested, 30% active. AID 652029, 2013;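 active = inhibition of LYPLA2 enzyme probe labeling above about 50%, limit read from the data; inactive = inhibition below that limit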;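 note: loss of FP-Rh probe labeling of the LYPLA2 gel band measured as band density; 0% = DMSO only control band and 100% = blank gel background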
Starred values were filed as active, the others as inactive; nt = no result given.

SMILES | LYPLA1 counter | PAD4 inh | LYPLA2 counter | GSTO1 counter | Fam108B counter | PME-1 primary | LYPLA2 conf | others
COc1cc(C2Oc3cc(C4Oc5cc(O)cc(O)c5C(=O)C4O)ccc3OC2CO)ccc1O (centres undefined) | 10 | 7 | 60* | 8 | 2 | -2 | 69* | LYPLA2 gel ABPP=75*
COc1ccc2c(CC(=O)N3CCN(S(=O)(=O)c4ccc(F)cc4)CC3)coc2c1 | -7 | -2 | -9 | nt | nt | -6 | nt
Cc1cccc(NC(=O)CN2C(=O)S/C(=C\c3cccn3-c3cccc(C(=O)O)c3)C2=O)c1 | -5 | 2 | 67* | -13 | -8 | -5 | 63* | LYPLA2 gel ABPP=94*
COc1cc2c(cc1OC)C(CSc1ccccc1C(=O)O)=NC(C)(C)C2 | 1 | 7 | 0 | 9 | 2 | 2 | nt
O=C(Nc1ccccc1C(=O)O)c1cc(S(=O)(=O)N2CCCCCC2)ccc1Cl | -4 | -3 | 35* | -9 | 0 | 6 | 6
COC(=O)C1=C(CS(=O)(=O)c2ccccc2)NC(=O)NC1c1ccc(OC)c(OC)c1 (centres undefined) | -2 | -1 | 32* | 4 | 0 | -4 | -1
C[C@@H]1COC(=O)[C@@H](Cc2ccc(F)cc2)C/C=C\C[C@@H](CC(=O)NCCO)C(=O)N1 | nt | 5 | nt | nt | nt | nt | nt
Cc1cccc(-n2c(CNC(=O)c3ccc(S(=O)(=O)N4CCCCC4)cc3)n[nH]c2=S)c1 | 0 | -2 | 79* | 7 | 1 | 5 | 5
Cc1ccc(/C=C/C(=O)N2CCN(c3cccc(C(F)(F)F)c3)CC2)cc1 | 13 | -4 | 47* | -2 | -2 | -2 | 35*
N#C/C(=C\N1CCN(Cc2ccc3c(c2)OCO3)CC1)c1nc2ccccc2s1 | 11 | -7 | 50* | -7 | -7 | -10 | 53* | LYPLA2 gel ABPP=40
CC(=O)c1cccc(NC(=O)COC(=O)CCc2ccc(S(=O)(=O)N3CCOCC3)cc2)c1 | 0 | -5 | 2 | -4 | -4 | 4 | nt
CCN(CC)S(=O)(=O)c1ccc(N2CCOCC2)c(NC(=O)c2cc(=O)[nH]c3ccccc23)c1 | -1 | -5 | 36* | -5 | -2 | -5 | 43*
Nn1c(-c2ccc(F)cc2)nc2ccccc2c1=O | 2 | -2 | -1 | 1 | 1 | -2 | nt
CN(C(=O)c1ccc(NC(=O)Cc2ccc(NC(=O)C3CCCN(C(=O)C4CCCC4)C3)cc2)cc1)C1CC1 (centres undefined) | 5 | -2 | 57* | nt | nt | 2 | 51* | LYPLA2 gel ABPP=45
O=C(CCC(=O)N1CCN(c2ccc(Cl)c(Cl)c2)CC1)c1ccccc1 | 13 | 0 | 37* | -4 | -3 | 7 | 31*
COc1ccc(C(C)=O)c(Oc2cc(NN3CCCCC3)c([N+](=O)[O-])cc2[N+](=O)[O-])c1 | -3 | 3 | 2 | -2 | 0 | 5 | nt
Cc1noc(C)c1C(=O)N1CCCC(N2CCN(c3cccc(C(F)(F)F)c3)CC2)C1 (centres undefined) | 3 | 2 | 30* | 2 | 2 | 6 | 24
Cc1cc(O)c(C(C)C)cc1NS(=O)(=O)c1ccccc1 | -2 | -1 | -3 | -8 | 3 | 2 | nt
O=C(Cn1ncc(Cl)c(Cl)c1=O)c1ccc(Cl)cc1 | -2 | 5 | 11 | 18 | 1 | 5 | nt
Cc1cccc(NC(=O)CN2C(=O)S/C(=C\C(=O)Nc3ccc(Cl)cc3)C2=O)c1 | -1 | 3 | 1 | 8 | -12 | -4 | nt
